In the supplement of paper PMC10681739 one finds ETS1 binding intensity data, which are given here for 40 sequences.

The target of this assay is T1, ETS1 (UniProt P14921).
T1 sequence: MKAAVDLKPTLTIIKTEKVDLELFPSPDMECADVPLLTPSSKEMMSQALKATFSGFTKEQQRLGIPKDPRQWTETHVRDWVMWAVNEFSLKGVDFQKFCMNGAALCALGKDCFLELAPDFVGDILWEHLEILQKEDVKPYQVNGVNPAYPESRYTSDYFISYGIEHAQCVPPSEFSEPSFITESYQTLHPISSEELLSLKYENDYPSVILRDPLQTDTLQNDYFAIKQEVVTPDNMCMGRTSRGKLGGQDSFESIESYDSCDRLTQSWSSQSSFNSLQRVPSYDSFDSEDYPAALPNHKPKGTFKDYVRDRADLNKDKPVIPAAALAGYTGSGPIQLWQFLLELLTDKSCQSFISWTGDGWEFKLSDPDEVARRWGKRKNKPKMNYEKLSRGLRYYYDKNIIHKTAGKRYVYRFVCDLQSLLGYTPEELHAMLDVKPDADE
Kind of assay: ETS1 binding intensity (PBM fluorescence) in presence of RUNX1, normalised to ETS1-only experiment (arbitrary fluorescence units); higher = stronger binding. The settings on record: ETS1 concentration 1 nM; RUNX1 concentration 25 nM. As to the method:
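Cooperative genomic-context PBM: 36-bp genomic probes with neighbouring ETS1 and RUNX1 sites, double-stranded on Agilent 4x180k arrays. Full-length recombinant human ETS1 (1 nM) was incubated alone or with RUNX1 (25 nM) and detected with anti-ETS1 antibody plus Alexa488 secondary. Value is the median fluorescence intensity over 4 replicate spots; the ETS1+RUNX1 data were normalised to the ETS1-only data using probes without RUNX1 sites. The 36-bp variable region sits on the array probe with constant linker/primer flanks that are not printed.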
Regarding CACTTCCGGGTCGTCAGCTCAGTTCTGCGGTTTCTG, the ETS1 binding intensity was found to be 5740.
On to CCCCACCCAGACAGGAAACTGTGGCTTCTATCAGAT, for which the ETS1 binding intensity worked out at 4660.
The result for GGACCCAGCAGAGGATGTGGTTACAGGGCCATGATA reads 5450; that for CAGAGGCCCGGCCTCTTCCGCCACAACTCCGGCCCG, 356.
Take GGTACCAAGGGCAGAGGATGTGGTGAGGTGTGGAGG: the ETS1 binding intensity was 3140.
For AGCACGCCGGGAAATGGAGTCTCAGGTGGTTTTTAA, the ETS1 binding intensity is 364.
Take TCAGGAAGTGGTGTGACCAGCATGTGAACCGCGGCA: the ETS1 binding intensity was found to be 1110.
For AATGCAGCATTTCCTCTCCAGTTCACCACAGGCCCC, the ETS1 binding intensity was determined as 634.
For the sequence AGTTGCTAAGGAAATGACTGCCCGCAGCGCCTGGCC, the ETS1 binding intensity amounted to 929.
Consider GGGAACTGGGGAAGGGGATGTGGTAACCAGAACCAC, for which the ETS1 binding intensity turned out to be 2600.
The result for CCCCGTTACGCCCATCCGGCTCCCGCATAGGGCGTC reads 402; that for CTGGGCTCGCCAGGCGGAAGTGGTTGGAGACTGCGT, 9090.
The result for CGGGGCTTCCGGCGCGCTGCCTTGTGGGCACGGTAG reads 611; that for GGCGGATGGGGAGAAGAGAGTGGCTGTGGTCTCTGG, 491; that for CCGCCGCGACACTTCCGGCGGCCACCACAGGGTATT, 3020.
On to ATGTGCGTGTGCACAGGAAAACCACTGCCAGTATTT, for which the ETS1 binding intensity turned out to be 789.
CTGGAAACCATTTCCTTTGTGGCCATGAAACAATGG: the ETS1 binding intensity turned out to be 601.
The result for GAGGCCCAGGATGTGGCTGGAGGCCTGTGGTGGGAC reads 1130; that for GCTGTCCGTTTCCGAGATGTTAATGCGGGATCTTGC, 402.
The result for CCACTGCCGGAAGGGGAACTGTGGGGGTGCGCGAGT reads 963; that for GCCCCCGGCTGGGCAGGATGTGGTGGCAGCTGCAGG, 5380; that for GCCGGGCACCCCGGAAGACCGCTGGGAACCGGCTTT, 1070.
As for CCCTCATCTTCCTGCTTCAGGCAGCTGTGGTTTACC, the ETS1 binding intensity stood at 1550.
Take ACCAGGATGTAGTTTAGCTTAGGGGTGGTTATATCG: the ETS1 binding intensity turned out to be 494.
The result for TCCCTCATGAGCTTCTTCCGCCCGCAACACGAGACT reads 481; that for ATAAACAGGAAGCTGAGTATGTGACCACAGACATTC, 5200.
Take GCGCACACATGCTTCCTGTGGTGACTGGGCGCTTCA: the ETS1 binding intensity amounted to 512.
As to AATCCACCGGAAACACTTAGACGCCGCAACCCCAGT, the ETS1 binding intensity turned out to be 5740.
In the case of GGTCACATCCTTTCCCTTCTGTGTCTCAGCCGCAGT, the ETS1 binding intensity came out at 449.
On to TAACCCGGAGCGGAAGGATCCCGCAGCGTGTGCGTA, for which the ETS1 binding intensity is 797.
The result for AGGTACCAGGCCCGGAAACCACGGAAAGGGGAACTT reads 5500.
Take GGCCAGGCAGGAAGTCCCGCGCCACAAGCGGCCGTC: the ETS1 binding intensity worked out at 3300.
The result for TCCAGGCATTTCCCCCATGTTGGCTCACCGCACTAT reads 594; that for TGGTTCCACCGACCGGAAGGGCCACAAGGATCCCCG, 5560; that for GCCCGGAAGCGCGACGCTGGAGCTGCGGGGTTACCA, 887.
Take ACTGGCTTCACTTCCTCCGCGGTTCCTCGGAGCCGC: the ETS1 binding intensity worked out at 514.
Turning to CGGTGGCTTCCGGCCCATGGCGGTGGTTGGTGACTC, the ETS1 binding intensity is 953.
With ACCGGGTGCTGAGGAGGAAGTGGTTGCTATAACCCC, the ETS1 binding intensity amounted to 3420.
Turning to TACATAGGCGGAAGTGGCCTGCGGGCGCCGGAGTTG, the ETS1 binding intensity stood at 9480.
The result for GAAAGGGTTCATCCAGGAAACCACAACCCAGTGCCG reads 1820.
